Results filed as inconclusive are left out. A call without a number means that no potency is given here. Active and inactive are the calls of the source. The call rests on the fitted dose curve; in most records, active means well fitted activation curve with a large enough effect; inconclusive means small, poorly fitted or top-dose-only effect; inactive means flat fitted curve, though single readings scatter.

A short description of the experiment: Primary redox qHTS assay for identification of artifact compounds. (AID 1845223). Conditions: Amplex Red/HRP redox cycling with DTT, fluorescence; series mostly up to 53.8 µM. An outline of the steps: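 Redox-cycling detection via DTT (250 uM final) oxidation coupled to Amplex Red (25 uM)/HRP (250 mU/mL) in HBSS. 15 min preincubation plus 30 min after DTT, room temperature. Ex/Em 525/598 nm; 4-parameter Hill fit against DMSO and 10 uM DA3003.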
For orientation: qHTS replaces the single test concentration by a dilution series.
On to `CCCCNc1ncc2c(-c3ccc(S(=O)(=O)N4CCOCC4)cc3)nn(C3CCC(O)CC3)c2n1` (centres undefined), for which the Potency result is “inactive”. For the molecule `CC(NCCCc1cccc(C(F)(F)F)c1)c1cccc2ccccc12` (centres undefined), the Potency entry is “inactive”. Take `Cc1cc2sc(NC(=O)Cc3ccccc3)nc2cc1Cl`: the Potency entry is “inactive”. On to `NCC(CNc1nc(Nc2cccc(NC(=O)N3CCCC3)c2)ncc1I)C(=O)c1cccs1` (centres undefined), for which the Potency entry was “inactive”. With `C=C(C)C(=O)OC1CC2(C)OC(=CC2=O)C(=C)CC2OC(=O)C(=C)C12` (centres undefined) the entry was “inactive”; with `CC(C)(Cc1nc(-c2ccc(O)cn2)no1)C(=O)NC1=C(C(=O)O)CCCC1`, “inactive”. The value for `C/C1=C\[C@@H](C)C[C@@H](C)[C@@H](Cc2cnco2)OC(=O)/C(C)=C/[C@@H](C)C[C@@H](C)[C@@H](Cc2cnco2)OC1=O` was “inactive”.

As to `CCCCCCCCn1cc(CN(CC)CC)c2cc(-c3cnc(N)nc3)ccc21`, the Potency result is “inactive”. In the case of `CC(=O)OC1[C@H]2[C@@H](C[C@@H](C)[C@@H]3C=CC(=O)[C@@]13C)OC(=O)[C@@H]2C` (some centres undefined), the Potency result is “inactive”.

`O=C(NCCCN1CCOCC1)c1cnn2c(-c3ccccc3)cc(-c3ccccc3)nc12`: the Potency result was “inactive”.

Regarding `CN(C)CCN(Cc1ccccc1)C(=O)c1cc(-c2ccc(F)cc2)n2nc(C(C)(C)C)cc2n1`, the Potency result is “inactive”.

`Cc1ccc(NC(=O)N2CCN(c3nc(N)nc4sc(-c5cccnc5)nc34)CC2)cc1`: the Potency entry is “inactive”. `COc1cc(-c2nc(N[C@H](CO)Cc3ccccc3)ccc2C(=O)NCCOc2ccccc2)cc(OC)c1OC`: the Potency result is “inactive”. With `COc1cc([C@H]2O[C@H](c3cc(OC)c4c(c3)OCO4)[C@H](C)[C@H]2C)cc(OC)c1OC` the entry was “inactive”.

Source of the values: PubChem BioAssay (NCATS).
